Where “and” joins values, the source holds several entries; their conditions need not be identical. Equal values may be shown once. Results filed as inconclusive are left out. More than one record can exist for a structure, and the calls need not agree. Calls of active or inactive are those of the source. Unless noted, calls follow the shape of the dose curve; as a rule, active = well fitted curve in the direction sought with a large enough effect in the repeat runs; inconclusive = weak or mixed curves; inactive = no such curve, though single readings can be large; an effect the other way counts as inactive or inconclusive.

Assay [1] concerns the target Acetylcholinesterase (Homo sapiens) (UniProt P22303). The experiment in a line: Acetylcholinesterase (AChE) small molecule antagonists: enzyme-based qHTS assay (AID 1347397; calls by dose curve; also: nearly all actives have a fitted effect of over 55% in size). The following applies: Potency: AChE enzyme activity inhibition. In a few lines: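 Compound or DMSO vehicle was pin-transferred onto recombinant human AChE (50 mU/mL as dispensed) and left 30 min at room temperature. Acetylthiocholine with DTNB then started the reaction, read colorimetrically 10 min later.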

Assay [2] has the same target. The experiment in a line: Acetylcholinesterase (AChE) small molecule antagonists: fluorescence cell-based qHTS assay (AID 1347398; calls by dose curve; also: nearly all actives have a fitted effect of over 50% in size). The note with it: Potency: AChE activity. The gist of the method:
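Using neuroblastoma SH-SY5Y cells as the enzyme source, test chemicals are preincubated 30 min at 37 C; AChE-driven acetylthiocholine cleavage is then quantified by thiocholine-dependent Thiolite Green fluorescence after 40 min at room temperature.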
For orientation: Quantitative high-throughput screening tests each substance at several concentrations.

Assay [3] shares this target. The experiment in a line: Acetylcholinesterase (AChE) small molecule antagonists: enzyme-based qHTS assay with human liver microsomes (AID 1347399; calls by dose curve; also: nearly all actives have a fitted effect of over 60% in size). The note with it: Potency: qHTS inhibition. The gist of the method:
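Recombinant human AChE (50 mU/mL in the enzyme mix) and human liver microsomes (0.25 mg/mL final) were preincubated with compound and NADPH (0.25 mg/mL final) for 30 min at 37 C. Acetylthiocholine/DTNB was then added; thiocholine was read colorimetrically after 10 min at room temperature.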

In assay [4] the target is Cytochrome P450 2D6 (Homo sapiens) (UniProt P10635). The experiment in a line: Cytochrome P450 Family 2 Subfamily D Member 6 (CYP2D6) small molecule antagonists: luciferase reporter qHTS assay (AID 1671196). Also: nearly all actives have a fitted effect of over 50% in size. As to activity change, negative = inhibition: series mostly up to about 120 µM. The gist of the method:
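Room-temperature luminescent CYP2D6 activity assay: compound preincubated 10 min with enzyme–substrate mix, NADPH-initiated reaction 1 h, detection reagent 20 min before reading.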
For orientation: In a reporter assay the amount or activity of a reporter protein is the signal.

In assay [5] the target is Cytochrome P450 2C19 (Homo sapiens) (UniProt P33261). The experiment in a line: Cytochrome P450 Family 2 Subfamily C Member 19 (CYP2C19) small molecule antagonists: luciferase reporter qHTS assay (AID 1671197). Also: nearly all actives have a fitted effect of over 65% in size. As to activity change, negative = inhibition: series mostly up to about 120 µM. In a few lines: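 CYP2C19 P450-Glo, 1536-well qHTS. Cpd + enzyme/proluciferin substrate 10 min RT; + NADPH regen, 37C 1 h; stop with luciferin detection reagent, 20 min RT, luminescence (RLU). Pos ctrl ketoconazole.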
Chain of Cytochrome P450 2C19 (Homo sapiens) (P33261 whole entry, looked up): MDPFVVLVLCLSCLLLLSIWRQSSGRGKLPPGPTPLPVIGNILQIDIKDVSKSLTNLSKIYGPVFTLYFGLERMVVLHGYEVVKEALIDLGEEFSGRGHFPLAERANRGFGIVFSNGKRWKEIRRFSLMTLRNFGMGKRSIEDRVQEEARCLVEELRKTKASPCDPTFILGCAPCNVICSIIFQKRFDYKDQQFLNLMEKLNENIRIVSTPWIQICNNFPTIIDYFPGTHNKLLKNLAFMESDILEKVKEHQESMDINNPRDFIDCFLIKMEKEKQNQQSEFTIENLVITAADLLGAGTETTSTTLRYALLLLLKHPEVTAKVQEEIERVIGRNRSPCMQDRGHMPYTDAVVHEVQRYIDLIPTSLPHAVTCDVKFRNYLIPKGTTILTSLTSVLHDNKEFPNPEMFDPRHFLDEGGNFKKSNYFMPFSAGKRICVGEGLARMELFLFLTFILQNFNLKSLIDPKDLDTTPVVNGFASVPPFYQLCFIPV

Assay [6] concerns the target Cytochrome P450 2C9 (Homo sapiens) (UniProt P11712). Description: Cytochrome P450 Family 2 Subfamily C Member 9 (CYP2C9) small molecule antagonists: luciferase reporter qHTS assay (AID 1671198). Also: nearly all actives have a fitted effect of over 50% in size. As to activity change, negative = inhibition: series mostly up to about 120 µM. The gist of the method: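 CYP2C9 activity was measured with a P450-Glo proluciferin substrate. Enzyme–substrate mix was held with compound for 10 min at room temperature, then NADPH regeneration solution was added for 1 h at 37C. Luciferin product was read as luminescence.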

The target in assay [7] is Voltage-gated inwardly rectifying potassium channel KCNH2 (Homo sapiens) (UniProt Q12809). The experiment in a line: Human Ether-a-go-go-Related Gene (hERG) channel small molecule antagonists: fluorescence cell-based qHTS assay (AID 1671200). Also: nearly all actives have a fitted effect of over 50% in size.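 As to activity change, negative = inhibition: hERG-expressing U2OS cells given a thallium stimulus after FluxOR II dye loading; series mostly up to about 77 µM.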 In a few lines: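 Read-out: thallium influx as a surrogate for potassium, tracked as fluorescence (480 nm ex/540 nm em) every second for 2 min after Stimulus Buffer addition in dye-loaded hERG-U2OS cells.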
Chain of Voltage-gated inwardly rectifying potassium channel KCNH2 (Homo sapiens) (Q12809 whole entry, looked up): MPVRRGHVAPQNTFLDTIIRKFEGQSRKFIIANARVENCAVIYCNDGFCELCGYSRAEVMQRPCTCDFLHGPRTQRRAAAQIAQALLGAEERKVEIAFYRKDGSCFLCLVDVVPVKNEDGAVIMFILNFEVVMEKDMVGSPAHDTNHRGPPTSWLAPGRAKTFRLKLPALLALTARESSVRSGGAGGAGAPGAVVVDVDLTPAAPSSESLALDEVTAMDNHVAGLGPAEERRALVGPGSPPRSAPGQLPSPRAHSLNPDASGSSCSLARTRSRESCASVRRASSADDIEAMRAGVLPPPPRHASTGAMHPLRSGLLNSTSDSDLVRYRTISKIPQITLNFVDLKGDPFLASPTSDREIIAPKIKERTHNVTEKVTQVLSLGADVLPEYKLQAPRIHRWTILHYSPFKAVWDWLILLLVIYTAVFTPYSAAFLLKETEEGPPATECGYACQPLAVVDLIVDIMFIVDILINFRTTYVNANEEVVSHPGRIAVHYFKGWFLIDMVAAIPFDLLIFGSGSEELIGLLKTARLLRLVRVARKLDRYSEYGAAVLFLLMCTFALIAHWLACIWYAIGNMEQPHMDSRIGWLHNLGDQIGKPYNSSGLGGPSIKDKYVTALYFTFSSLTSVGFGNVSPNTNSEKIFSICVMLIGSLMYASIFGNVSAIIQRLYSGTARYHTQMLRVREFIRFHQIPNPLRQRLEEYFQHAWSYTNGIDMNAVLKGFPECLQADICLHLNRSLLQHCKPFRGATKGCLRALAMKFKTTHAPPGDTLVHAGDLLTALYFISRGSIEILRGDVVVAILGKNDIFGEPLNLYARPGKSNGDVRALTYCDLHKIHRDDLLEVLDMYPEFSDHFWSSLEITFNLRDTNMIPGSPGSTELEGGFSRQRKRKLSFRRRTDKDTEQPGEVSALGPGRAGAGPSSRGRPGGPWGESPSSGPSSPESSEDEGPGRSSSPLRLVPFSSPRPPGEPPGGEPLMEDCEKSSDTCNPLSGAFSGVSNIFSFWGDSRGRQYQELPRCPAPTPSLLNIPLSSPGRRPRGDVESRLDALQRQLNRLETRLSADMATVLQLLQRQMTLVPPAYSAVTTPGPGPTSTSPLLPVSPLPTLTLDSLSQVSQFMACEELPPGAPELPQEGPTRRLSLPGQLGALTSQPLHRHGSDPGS
Background: hERG is a cardiac potassium channel; its block is linked to QT prolongation.

Assay [8] has as its target Cytochrome P450 3A4 (Homo sapiens) (UniProt P08684). Description: Cytochrome P450 Family 3 Subfamily A Member 4 (CYP3A4) small molecule antagonists: luciferase reporter qHTS assay (AID 1671201). Also: nearly all actives have a fitted effect of over 50% in size. As to activity change, negative = inhibition: series mostly up to about 120 µM. In a few lines: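 Luminescent readout (RLU) proportional to CYP3A4 activity, from luciferin generated off a proluciferin substrate. Enzyme–substrate mix plus compound 10 min at room temp, NADPH regeneration 1 h, detection reagent 20 min.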

Assay [9] deals with Cytochrome P450 1A2 (Homo sapiens) (UniProt P05177). Description: Cytochrome P450 Family 1 Subfamily A Member 2 (CYP1A2) small molecule antagonists: luciferase reporter qHTS assay (AID 1671199). Also: nearly all actives have a fitted effect of over 50% in size. As to activity change, negative = inhibition: series mostly up to about 120 µM. The gist of the method: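 Room-temperature CYP1A2 reaction with proluciferin substrate: compounds added from DMSO, 10 min preincubation, NADPH regeneration for 1 h. Luciferin detection reagent then added; luminescence recorded as RLU.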
Chain of Cytochrome P450 1A2 (Homo sapiens) (P05177 whole entry, looked up): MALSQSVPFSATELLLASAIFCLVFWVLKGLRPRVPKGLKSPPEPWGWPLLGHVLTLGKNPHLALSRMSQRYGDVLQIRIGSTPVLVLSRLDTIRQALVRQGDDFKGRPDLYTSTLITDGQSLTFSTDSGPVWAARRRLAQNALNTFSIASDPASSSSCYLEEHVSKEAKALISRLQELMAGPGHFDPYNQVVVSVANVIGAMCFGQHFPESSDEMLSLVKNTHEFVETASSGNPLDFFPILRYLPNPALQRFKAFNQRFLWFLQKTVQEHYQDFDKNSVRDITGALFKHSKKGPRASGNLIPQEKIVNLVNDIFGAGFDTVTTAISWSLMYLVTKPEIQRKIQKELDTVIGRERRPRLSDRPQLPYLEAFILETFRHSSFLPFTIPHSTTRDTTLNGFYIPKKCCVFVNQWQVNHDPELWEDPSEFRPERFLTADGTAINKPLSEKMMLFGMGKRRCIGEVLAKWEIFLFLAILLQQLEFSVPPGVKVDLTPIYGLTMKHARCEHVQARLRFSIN
% is scaled to controls: 0 for no effect and ±100 for the full control effect; potency is read from the fitted curve at half-maximal effect.

Chain of Cytochrome P450 3A4 (Homo sapiens) (P08684 whole entry, looked up): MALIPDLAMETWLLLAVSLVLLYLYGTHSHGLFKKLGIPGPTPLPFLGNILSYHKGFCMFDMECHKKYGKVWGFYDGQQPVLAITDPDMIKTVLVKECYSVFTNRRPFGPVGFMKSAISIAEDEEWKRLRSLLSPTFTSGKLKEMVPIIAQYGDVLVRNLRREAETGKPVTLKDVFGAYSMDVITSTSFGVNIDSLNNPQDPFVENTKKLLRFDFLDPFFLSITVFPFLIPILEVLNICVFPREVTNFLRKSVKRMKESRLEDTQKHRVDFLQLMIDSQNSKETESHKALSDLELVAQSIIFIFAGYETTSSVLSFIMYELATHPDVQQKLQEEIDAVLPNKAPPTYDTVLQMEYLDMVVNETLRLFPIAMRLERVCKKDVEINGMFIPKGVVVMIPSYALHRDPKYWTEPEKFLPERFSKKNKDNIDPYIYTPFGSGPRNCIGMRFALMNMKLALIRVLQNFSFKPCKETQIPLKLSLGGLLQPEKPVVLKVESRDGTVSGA
Chain of Acetylcholinesterase (Homo sapiens) (P22303 whole entry, looked up): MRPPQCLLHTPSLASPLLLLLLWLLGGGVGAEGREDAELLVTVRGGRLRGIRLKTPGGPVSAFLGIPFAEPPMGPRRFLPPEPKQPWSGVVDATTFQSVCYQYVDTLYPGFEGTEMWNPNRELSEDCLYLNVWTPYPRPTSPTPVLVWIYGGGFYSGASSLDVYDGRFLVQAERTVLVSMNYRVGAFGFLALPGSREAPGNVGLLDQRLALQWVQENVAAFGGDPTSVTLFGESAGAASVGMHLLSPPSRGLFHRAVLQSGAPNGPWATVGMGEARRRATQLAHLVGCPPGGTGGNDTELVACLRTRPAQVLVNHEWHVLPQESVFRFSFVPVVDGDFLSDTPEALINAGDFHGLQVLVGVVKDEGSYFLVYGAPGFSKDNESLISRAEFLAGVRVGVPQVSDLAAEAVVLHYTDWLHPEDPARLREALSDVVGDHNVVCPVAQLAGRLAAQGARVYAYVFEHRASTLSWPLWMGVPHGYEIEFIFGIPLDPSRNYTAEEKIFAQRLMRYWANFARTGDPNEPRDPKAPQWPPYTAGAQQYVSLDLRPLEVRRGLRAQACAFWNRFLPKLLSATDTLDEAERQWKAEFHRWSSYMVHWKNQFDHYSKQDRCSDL
Chain of Cytochrome P450 2C9 (Homo sapiens) (P11712 whole entry, looked up): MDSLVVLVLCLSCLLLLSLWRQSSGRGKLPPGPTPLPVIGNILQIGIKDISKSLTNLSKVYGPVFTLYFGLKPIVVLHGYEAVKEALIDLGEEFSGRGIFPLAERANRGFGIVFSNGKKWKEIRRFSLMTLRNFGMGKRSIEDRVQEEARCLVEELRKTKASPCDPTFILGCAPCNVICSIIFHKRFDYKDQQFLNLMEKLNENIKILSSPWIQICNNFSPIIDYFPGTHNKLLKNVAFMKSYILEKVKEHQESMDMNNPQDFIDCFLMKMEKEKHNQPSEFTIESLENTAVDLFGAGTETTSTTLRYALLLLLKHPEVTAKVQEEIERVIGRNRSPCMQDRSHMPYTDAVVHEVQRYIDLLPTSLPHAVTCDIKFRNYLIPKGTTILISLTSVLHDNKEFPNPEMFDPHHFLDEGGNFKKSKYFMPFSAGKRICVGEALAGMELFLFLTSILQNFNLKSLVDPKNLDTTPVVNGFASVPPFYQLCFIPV
Chain of Cytochrome P450 2D6 (Homo sapiens) (P10635 whole entry, looked up): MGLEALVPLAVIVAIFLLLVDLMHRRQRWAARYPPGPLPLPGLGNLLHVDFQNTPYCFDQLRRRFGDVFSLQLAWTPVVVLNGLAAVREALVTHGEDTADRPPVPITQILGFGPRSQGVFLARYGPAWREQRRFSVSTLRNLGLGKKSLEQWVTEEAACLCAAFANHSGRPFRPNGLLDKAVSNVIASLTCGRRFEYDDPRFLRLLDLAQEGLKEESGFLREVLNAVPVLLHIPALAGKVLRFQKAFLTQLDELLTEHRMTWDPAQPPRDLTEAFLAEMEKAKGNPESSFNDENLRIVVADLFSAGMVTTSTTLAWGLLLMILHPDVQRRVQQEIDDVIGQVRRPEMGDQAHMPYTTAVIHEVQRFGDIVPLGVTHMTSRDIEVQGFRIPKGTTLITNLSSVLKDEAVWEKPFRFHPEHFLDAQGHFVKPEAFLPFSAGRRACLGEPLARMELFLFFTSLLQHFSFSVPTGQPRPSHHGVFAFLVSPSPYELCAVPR

For `O=[N+]([O-])c1cc(Cl)ccc1Cl`, the Potency result in assay [1], in assay [2], in assay [3], in assay [4], in assay [5] and in assay [6] was “inactive” in each case. The Potency result in assay [7] and in [8] was “inactive” throughout.
For `Oc1ccc2ccc3cccc4ccc1c2c34`, the Potency entry in assay [1], in [2], in [3], in assay [4] and in assay [7] was “inactive” each time. Besides, the Potency in [5] is 20 µM (active); in assay [6], 35.6 µM (active); in assay [9], 0.894 µM (active); in assay [8], 31.7 µM (active).
As to `COCC(=O)N(c1c(C)cccc1C)[C@H](C)C(=O)OC`, the Potency result in [1], in assay [2], in assay [3], in assay [4], in assay [6] and in [7] was “inactive” in each case. Also, the Potency in assay [5] was 79.6 µM (active).
As for `CC(C)CC(C)N` (centres undefined), the Potency result in [1], in [2], in assay [3], in [4], in assay [5] and in assay [6] was “inactive” throughout. The Potency entry in assay [9] and in [8] was “inactive” throughout.
For the molecule `c1ccc2cc3c(cc2c1)-c1cccc2cccc-3c12`, the Potency result in assay [1], in assay [2], in assay [3], in assay [4], in [5] and in [6] was “inactive” in each case. Further, the Potency entry in assay [8] is “inactive”. The Potency in assay [9] was 0.197 µM (active).
As for `O=C(CCl)Nc1ccccc1`, the Potency entry in assay [1], in assay [2], in assay [3], in [5], in assay [6] and in [7] was “inactive” in each case. Further, the Potency result in assay [8] was “inactive”. The Potency in [4] is 39.9 µM (active).
In the case of `N#CCc1ccc(Cl)cc1`, the Potency entry in assay [1], in [2], in assay [3], in assay [4], in assay [6] and in assay [7] was “inactive” throughout. Moreover, in assay [8], the Potency result was “inactive”. The Potency in [5] was 39.9 µM (active).
For `CCC(C)c1cc([N+](=O)[O-])cc([N+](=O)[O-])c1OC(=O)C=C(C)C` (centres undefined), the Potency result in assay [1], in [2], in assay [3], in assay [4] and in assay [8] was “inactive” throughout. The Potency in assay [5] and in assay [6] was 35.6 µM (active) in each case.
For `CC1(c2ccc(Oc3ccccc3)cc2)OC(=O)N(Nc2ccccc2)C1=O` (centres undefined), the Potency entry in assay [1], in assay [2], in [3] and in assay [4] was “inactive” throughout. Further, the Potency in [5] was 12.7 µM (active); in [6] it was 8.99 µM (active); in [9], 35.8 µM (active); in [8] it was 11.3 µM (active).
`C[C@]12CC[C@@H]3c4ccc(OC(=O)N(CCCl)CCCl)cc4CC[C@H]3[C@@H]1CC[C@@H]2O`: the Potency result in assay [1], in [2], in [3], in assay [4], in [5] and in assay [6] was “inactive” each time. In addition, the Potency entry in assay [7] and in assay [8] was “inactive” throughout.
Turning to `Clc1ccc(C(c2ccccc2Cl)C(Cl)(Cl)Cl)cc1` (centres undefined), the Potency entry in [1], in [2], in assay [3], in [4], in assay [9] and in assay [8] was “inactive” throughout. The Potency was 637 nM (active) and 234 nM (active) in assay [5]; 22.6 µM (active) and 10.4 µM (active) in [6].
Turning to `CC(C)OC(=O)C(O)(c1ccc(Cl)cc1)c1ccc(Cl)cc1`, the Potency entry in assay [1], in assay [2], in assay [3] and in [8] was “inactive” in each case. The Potency in assay [4] was 31.7 µM (active); in assay [5], 2 µM (active); in assay [6], 8.94 µM (active); in assay [7] it was 21.9 µM (active).
Take `CCCCCCCCCBr`: the Potency entry in assay [1], in assay [2], in assay [3], in [4], in assay [5] and in assay [6] was “inactive” each time. Besides, the Potency entry in assay [9] and in [8] was “inactive” each time.
As to `CN(CCCC(O)c1cccnc1)N=O` (centres undefined), the Potency entry in [1], in assay [2], in assay [3], in assay [4], in [5] and in [9] was “inactive” in each case. The Potency result in [7] is “inactive”.
With `Oc1ccccc1Br`, the Potency result in assay [1], in assay [2], in assay [3], in assay [4], in assay [5] and in assay [6] was “inactive” each time. Besides, the Potency entry in assay [9] and in assay [8] was “inactive” in each case.
Consider `CCOP(=S)(OCC)SCS(=O)(=O)CC`, for which the Potency in assay [1] was 7.1 µM (active); in [2], 2.52 µM (active); in assay [3] it was 12.6 µM (active); in assay [4], 39.9 µM (active); in assay [5], 5.64 µM (active); in [6], 12.6 µM (active). Besides, the values for the Potency in assay [9] and in assay [8] were 35.6 µM (active) and 7.96 µM (active), respectively.
On to `O=C(Nc1ccc2[nH]ccc2c1)c1cc2cc(F)ccc2n1Cc1cccc(F)c1`, for which the Potency result in assay [1], in [2], in assay [3] and in assay [7] was “inactive” in each case. For the same molecule, the Potency in [4] is 15.9 µM (active); in assay [5], 6.33 µM (active); in assay [6], 3.56 µM (active); in [8], 2.52 µM (active).
`Cc1c(Cl)c(=O)oc2cc(OP(=O)(OCCCl)OCCCl)ccc12`: the Potency was 0.246 µM (active) in assay [1]; 0.275 µM (active) in assay [2]; 3.09 µM (active) in assay [3]; 3.47 µM (active) in [4]; 2.19 µM (active) in assay [5]; 3.89 µM (active) in assay [6]. In addition, the Potency entry in [8] is “inactive”.
As for `C[C@]12CC[C@H](O)C[C@H]1CC[C@@H]1[C@@H]2C[C@@H](O)[C@]2(C)[C@@H](C3=CC(=O)OC3)CC[C@]12O`, the Potency result in assay [1], in [2], in assay [3], in assay [4], in assay [5] and in assay [6] was “inactive” in each case. The Potency result in assay [9] and in assay [8] was “inactive” throughout.
Take `BrCBr`: the Potency entry in [1], in assay [2], in assay [3], in [4], in [5] and in assay [6] was “inactive” each time. Also, the Potency entry in assay [9], in assay [7] and in assay [8] was “inactive” throughout.
Take `[Cl][Sn]([c]1ccccc1)([c]1ccccc1)[c]1ccccc1`: the activity change, negative = inhibition was 0% [at 23.6 µM] (inactive) in assay [1], 12.9% [at 23.8 µM] (inactive) in [2], 0.0872% [at 23.6 µM] (inactive) in [3] and -2.03% [at 23.6 µM] (inactive) in assay [9]. The Potency is 0.952 µM (active) in assay [4], 6.74 µM (active) in assay [5], 3.79 µM (active) in assay [6] and 7.56 µM (active) in assay [8].
Turning to `O=C(O)C1C2CCC(O2)C1C(=O)O` (centres undefined), the Potency result in [1], in assay [2], in assay [3], in assay [4], in assay [6] and in assay [9] was “inactive” each time. In addition, the Potency entry in assay [8] is “inactive”. Besides, the Potency in assay [5] is 36 µM (active) and inactive.

These data come from PubChem BioAssay (Tox21).
